Results: PubChem BioAssay (NCATS)
Records with an inconclusive call do not appear. The source made the active and inactive calls. Calls follow the shape of the dose curve; as a rule, active = well fitted curve in the direction sought with a large enough effect; inconclusive = small, poorly fitted or top-dose-only effect, or another doubt; inactive = no such curve, though single readings can be large; an effect the other way counts as inactive or inconclusive.

Assays:
UISO = test: qHTS assay to identify novel small-molecules to repurpose for Merkel cell carcinoma treatment (AID 1296009); conditions: MCC and control cell lines, CellTiter-Glo viability, 72 h; series mostly up to 46 µM; also: nearly all actives have a fitted effect of over 60% in size; also: potency is read from the fitted curve at half-maximal effect
Outline: (§1)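 Cell viability, measured as CellTiter-Glo luminescence, was normalized between DMSO and no-cell wells. The cells had been exposed to 8- or 11-point compound dilutions for 72 hr at 37 degree celsius.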

WaGa = test: as above; conditions: MCC and control cell lines, CellTiter-Glo viability, 72 h; series mostly up to 46 µM
Outline: as §1

C33A = test: Primary qHTS to identify gynecologic anti-cancer compounds using libraries of approved drugs and bioactive compounds (AID 1345084); conditions: Gynecologic cancer cell panel viability, ATPlite luminescence, 48 h; series mostly up to 57.5 µM; also: nearly all actives have a fitted effect of over 55% in size
Outline: (§2)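 Measured: luminescence after ATPlite addition (15 min, RT). Exposure: 48 h, 37 C, 5% CO2.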

CAOV3 = test: as above; conditions: Gynecologic cancer cell panel viability, ATPlite luminescence, 48 h; series mostly up to 57.5 µM
Outline: as §2

CASKI = test: as above; conditions: Gynecologic cancer cell panel viability, ATPlite luminescence, 48 h; series mostly up to 57.5 µM
Outline: as §2

Es-2 = test: as above; conditions: Gynecologic cancer cell panel viability, ATPlite luminescence, 48 h; series mostly up to 57.5 µM
Outline: as §2

HeLa = test: as above; conditions: Gynecologic cancer cell panel viability, ATPlite luminescence, 48 h; series mostly up to 57.5 µM
Outline: as §2

Hek293T = test: as above; conditions: Gynecologic cancer cell panel viability, ATPlite luminescence, 48 h, control line for the selectivity index; series mostly up to 57.5 µM
Outline: as §2

JEG-3 = test: as above; conditions: Gynecologic cancer cell panel viability, ATPlite luminescence, 48 h; series mostly up to 57.5 µM
Outline: as §2

OV90 = test: as above; conditions: Gynecologic cancer cell panel viability, ATPlite luminescence, 48 h; series mostly up to 57.5 µM
Outline: as §2

PA-1 = test: as above; conditions: Gynecologic cancer cell panel viability, ATPlite luminescence, 48 h; series mostly up to 57.5 µM
Outline: as §2

SKOV3 = test: as above; conditions: Gynecologic cancer cell panel viability, ATPlite luminescence, 48 h; series mostly up to 57.5 µM
Outline: as §2

Tov-21-G = test: as above; conditions: Gynecologic cancer cell panel viability, ATPlite luminescence, 48 h; series mostly up to 57.5 µM
Outline: as §2

Tov112D = test: as above; conditions: Gynecologic cancer cell panel viability, ATPlite luminescence, 48 h; series mostly up to 57.5 µM
Outline: as §2

[1] = Drug repurposing screens with cells derived from glioblastoma tumor samples (AID 1345199); conditions: GBM patient neurospheres viability, ATP luminescence, 48 h; also: nearly all actives have a fitted effect of over 40% in size
Outline: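 Primary testing used CD133+ neurospheres from four GBM patients, seven concentrations, 48 h exposure and ATP-based viability; confirmation added three slower-growing patient lines.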
% is scaled to controls: 0 for no effect and ±100 for the full control effect.

Clc1cccc(-c2nnnn2Cc2cccnc2)c1Cl
inactive: Potency (UISO) | Potency (WaGa) | Potency (C33A) | Potency (CAOV3) | Potency (CASKI) | Potency (Es-2) | Potency (HeLa) | Potency (Hek293T) | Potency (JEG-3) | Potency (OV90) | Potency (PA-1) | Potency (SKOV3) | Potency (Tov-21-G) | Potency (Tov112D)

O=C(NCCS(=O)(=O)c1ccc(C(F)(F)F)cn1)c1ccc(Cl)cc1
inactive: Potency (UISO) | Potency (WaGa)

COc1cc(=C2C=c3ccccc3=N2)[nH]c1=Cc1[nH]c(C)cc1C
active: Potency (UISO) 13.2 µM | Potency (WaGa) 23.5 µM

CCCCCCCCCC(=O)N[C@@H](Cc1c[nH]c2ccccc12)C(=O)N[C@H](CC(N)=O)C(=O)N[C@@H](CC(=O)O)C(=O)N[C@@H]1C(=O)NCC(=O)N[C@@H](CCCN)C(=O)N[C@@H](CC(=O)O)C(=O)N[C@H](C)C(=O)N[C@@H](CC(=O)O)C(=O)NCC(=O)N[C@H](CO)C(=O)N[C@@H]([C@@H](C)CC(=O)O)C(=O)N[C@@H](CC(=O)c2ccccc2N)C(=O)O[C@@H]1C
inactive: Potency (UISO) | Potency (WaGa) | Potency (C33A) | Potency (CAOV3) | Potency (CASKI) | Potency (Es-2) | Potency (HeLa) | Potency (Hek293T) | Potency (JEG-3) | Potency (OV90) | Potency (PA-1) | Potency (SKOV3) | Potency (Tov-21-G) | Potency (Tov112D)

Clc1cccc(-n2nnnc2NCc2ccccc2Oc2ccccn2)c1Cl
inactive: Potency (UISO) | Potency (WaGa) | Potency (C33A) | Potency (CAOV3) | Potency (CASKI) | Potency (Es-2) | Potency (HeLa) | Potency (Hek293T) | Potency (JEG-3) | Potency (OV90) | Potency (PA-1) | Potency (SKOV3) | Potency (Tov-21-G) | Potency (Tov112D)

Nc1nc(-c2nn(Cc3ccccc3F)c3ncccc23)nc(N)c1N1CCOCC1
inactive: Potency (UISO) | Potency (WaGa)

C=C1C(=CC=C2CCC[C@]3(C)[C@@H]([C@H](C)C=C[C@H](C)C(C)C)CC[C@@H]23)C[C@@H](O)C[C@@H]1O
active: Potency (UISO) 8.33 µM | Potency (WaGa) 0.118 µM

Cc1[nH]c2ccccc2c1CCNCc1ccc(C=CC(=O)NO)cc1
active: Potency (UISO) 0.526 µM | Potency (WaGa) 0.059 µM

O=C(c1cncc(Br)c1)N1CCC(N2CCCC2)CC1
inactive: Potency (UISO) | Potency (WaGa) | Potency (C33A) | Potency (CAOV3) | Potency (CASKI) | Potency (Es-2) | Potency (HeLa) | Potency (Hek293T) | Potency (JEG-3) | Potency (OV90) | Potency (PA-1) | Potency (SKOV3) | Potency (Tov-21-G) | Potency (Tov112D)

CN(C)CCCN=c1c2ccccc2n(C)c2[nH]c(=O)n(C)c(=O)c12
active: Potency (UISO) 20.9 µM | Potency (WaGa) 7.43 µM

Nc1ccc(S(=O)(=O)Nc2ncccn2)cc1
inactive: Potency (UISO) | Potency (WaGa)

CC(=O)OCCN1C(=O)c2c(C)nc3ccc(S(=O)(=O)N4CCOCC4)cc3c2C1=O
inactive: Potency (UISO) | Potency (WaGa)

N#Cc1c(O)c2c(-c3ccc(-c4ccccc4O)cc3)csc2[nH]c1=O
inactive: Potency (UISO) | Potency (WaGa) | Potency (C33A) | Potency (CAOV3) | Potency (CASKI) | Potency (Es-2) | Potency (HeLa) | Potency (Hek293T) | Potency (JEG-3) | Potency (OV90) | Potency (PA-1) | Potency (SKOV3) | Potency (Tov-21-G) | Potency (Tov112D)

COc1cc(C(=O)NS(=O)(=O)c2ccccc2C)ccc1Cc1cn(C)c2ccc(NC(=O)OC3CCCC3)cc12
inactive: Potency (WaGa) | Potency (C33A) | Potency (CAOV3) | Potency (CASKI) | Potency (Es-2) | Potency (HeLa) | Potency (Hek293T) | Potency (JEG-3) | Potency (OV90) | Potency (PA-1) | Potency (SKOV3) | Potency (Tov-21-G) | Potency (Tov112D) | activity, negative = cell killing ([1]; at 45.9 µM (top of the series), tumour line B) -14.2% | activity, negative = cell killing ([1]; at 45.9 µM (top of the series), tumour line D) -15.9% | activity, negative = cell killing ([1]; at 46.1 µM (top of the series), tumour line C) 5.07%
active: Potency (UISO) 20.9 µM

CC(=O)OCC(=O)[C@@]1(O)[C@H](C)C[C@H]2[C@@H]3C=C(C)C4=Cc5c(cnn5-c5ccccc5)C[C@]4(C)[C@@H]3[C@@H](O)C[C@@]21C
inactive: Potency (UISO) | Potency (WaGa)

O=C(C=Cc1c(C(=O)O)[nH]c2cc(Cl)cc(Cl)c12)Nc1ccccc1
inactive: Potency (UISO) | Potency (WaGa)

CN(C)CC=CC(=O)Nc1cc2c(Nc3ccc(F)c(Cl)c3)ncnc2cc1O[C@H]1CCOC1
active: Potency (UISO) 14.8 µM | Potency (WaGa) 14.8 µM

CC(C)(C)OC(=O)Nc1ccc(-c2cc(C(=O)NCCCCCCC(=O)NO)no2)cc1
active: Potency (UISO) 10.5 µM | Potency (WaGa) 3.32 µM

C=C1C(=CC=C2CCCC3(C)[C@@H]([C@H](C)C=CC=CC(O)(CC)CC)CC[C@@H]23)C[C@@H](O)C[C@@H]1O (stereo partly drawn)
active: Potency (WaGa) 11.8 µM
inactive: Potency (UISO)

CCOc1cc2ncc(C#N)c(Nc3ccc(F)c(Cl)c3)c2cc1NC(=O)C=CCN(C)C
active: Potency (UISO) 2.64 µM | Potency (WaGa) 9.35 µM

O=C(NCCCNc1nc(Nc2cccc(NC(=O)N3CCCC3)c2)ncc1I)c1cccs1
active: Potency (UISO) 16.6 µM | Potency (WaGa) 9.35 µM

C1Cc2[nH]nc(-c3nn[nH]n3)c2C1
inactive: Potency (UISO) | Potency (WaGa) | Potency (C33A) | Potency (CAOV3) | Potency (CASKI) | Potency (Es-2) | Potency (HeLa) | Potency (Hek293T) | Potency (JEG-3) | Potency (OV90) | Potency (PA-1) | Potency (SKOV3) | Potency (Tov-21-G) | Potency (Tov112D)

O=C(C=Cc1cccc(S(=O)(=O)Nc2ccccc2)c1)NO
active: Potency (UISO) 34 µM | Potency (WaGa) 3.03 µM

COc1ccc(CC2SC(=O)NC2=O)cc1C(=O)NCc1ccc(C(F)(F)F)cc1 (stereo not drawn)
inactive: Potency (UISO) | Potency (WaGa)

CCCNC(=O)Nc1ccc(Oc2ncnc3cc(OC)c(OC)cc23)cc1Cl
inactive: Potency (UISO) | Potency (WaGa) | Potency (C33A) | Potency (CAOV3) | Potency (CASKI) | Potency (Es-2) | Potency (HeLa) | Potency (Hek293T) | Potency (JEG-3) | Potency (OV90) | Potency (PA-1) | Potency (SKOV3) | Potency (Tov-21-G) | Potency (Tov112D)

CC(NCc1ccc2c(c1)nc(NC(=O)c1ccc(-c3cn[nH]c3)s1)n2CC(C)(C)O)C(C)(C)C (stereo not drawn)
active: Potency (UISO) 1.32 µM | Potency (WaGa) 0.526 µM

O=C(C=Cc1cccnc1)NCCCCC1CCN(C(=O)c2ccccc2)CC1
active: Potency (UISO) 0.0209 µM | Potency (WaGa) 0.0166 µM

CN1CC[C@@H](c2c(O)cc(O)c3c(=O)cc(-c4ccccc4Cl)oc23)[C@@H](O)C1
active: Potency (UISO) 0.264 µM

Cc1c(Cn2c(C)nc3c(C(=O)O)cc(N4CCOCC4)cc32)cccc1C(F)(F)F
inactive: Potency (UISO) | Potency (WaGa) | Potency (C33A) | Potency (CAOV3) | Potency (CASKI) | Potency (Es-2) | Potency (HeLa) | Potency (Hek293T) | Potency (JEG-3) | Potency (OV90) | Potency (PA-1) | Potency (SKOV3) | Potency (Tov-21-G) | Potency (Tov112D)
